Common to all, as to experiment: DAPPL (digital affinity profiling via proximity ligation, sequencing); 10 mM Tris-HCl pH 7.5, 50 mM NaCl, 1 mM DTT, 4% glycerol, room temperature, 30 min; GST-TFs on glutathione beads, 16-mer random dsDNA library, 0.1% formaldehyde crosslink after washing; high values mean tight binding
Common to all, as to conditions: protein: recombinant; tags: N-terminal GST; dsDNA, one strand shown

The target of one test is T1, FLI1 (Homo sapiens, UniProt Q01543 1-452).
T1 sequence: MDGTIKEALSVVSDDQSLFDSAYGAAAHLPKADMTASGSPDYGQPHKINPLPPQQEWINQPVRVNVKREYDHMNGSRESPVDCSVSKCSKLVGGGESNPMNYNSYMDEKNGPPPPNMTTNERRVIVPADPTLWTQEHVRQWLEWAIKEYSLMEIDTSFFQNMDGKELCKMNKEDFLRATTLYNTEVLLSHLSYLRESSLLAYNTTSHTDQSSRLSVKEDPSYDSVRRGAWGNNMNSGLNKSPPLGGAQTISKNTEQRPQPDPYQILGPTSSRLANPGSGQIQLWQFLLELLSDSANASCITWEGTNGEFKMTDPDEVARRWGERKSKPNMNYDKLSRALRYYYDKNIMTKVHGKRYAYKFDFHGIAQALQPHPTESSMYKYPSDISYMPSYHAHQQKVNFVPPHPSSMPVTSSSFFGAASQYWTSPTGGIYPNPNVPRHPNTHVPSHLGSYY
The method in brief:
(§1)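 Pools of DNA-barcoded human transcription factors, expressed in yeast as GST fusions on glutathione beads and combined with a tag-only sample, were incubated with 200 nmole of a 16-mer random double-stranded DNA library. Incubation took 30 min at room temperature in Tris/NaCl/DTT/glycerol buffer and was followed by washing, 0.1% formaldehyde crosslinking, proximity ligation (BsaI/T4 ligase, 1 h, 37 °C), PCR amplification and sequencing on an Illumina NextSeq500. Binding signal is the ratio of a hexamer's read frequency for a factor to its frequency for the tag-only sample.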

The target in the next test is T2, ELK1 (Homo sapiens, UniProt P19419 1-428).
T2 sequence: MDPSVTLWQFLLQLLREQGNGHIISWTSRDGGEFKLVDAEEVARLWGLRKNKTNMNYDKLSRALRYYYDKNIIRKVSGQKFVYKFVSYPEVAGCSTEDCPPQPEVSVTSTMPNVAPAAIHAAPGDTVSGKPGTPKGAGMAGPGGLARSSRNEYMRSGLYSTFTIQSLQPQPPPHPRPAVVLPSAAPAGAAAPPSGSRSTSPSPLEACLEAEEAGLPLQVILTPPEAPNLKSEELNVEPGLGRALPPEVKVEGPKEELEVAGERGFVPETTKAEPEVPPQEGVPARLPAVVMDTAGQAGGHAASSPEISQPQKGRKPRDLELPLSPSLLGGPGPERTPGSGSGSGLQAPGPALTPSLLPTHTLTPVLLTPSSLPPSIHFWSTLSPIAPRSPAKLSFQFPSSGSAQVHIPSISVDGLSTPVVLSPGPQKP
A digest of the protocol:
as §1

The next test addresses T3, GABPA (Homo sapiens, UniProt Q06546 1-454).
T3 sequence: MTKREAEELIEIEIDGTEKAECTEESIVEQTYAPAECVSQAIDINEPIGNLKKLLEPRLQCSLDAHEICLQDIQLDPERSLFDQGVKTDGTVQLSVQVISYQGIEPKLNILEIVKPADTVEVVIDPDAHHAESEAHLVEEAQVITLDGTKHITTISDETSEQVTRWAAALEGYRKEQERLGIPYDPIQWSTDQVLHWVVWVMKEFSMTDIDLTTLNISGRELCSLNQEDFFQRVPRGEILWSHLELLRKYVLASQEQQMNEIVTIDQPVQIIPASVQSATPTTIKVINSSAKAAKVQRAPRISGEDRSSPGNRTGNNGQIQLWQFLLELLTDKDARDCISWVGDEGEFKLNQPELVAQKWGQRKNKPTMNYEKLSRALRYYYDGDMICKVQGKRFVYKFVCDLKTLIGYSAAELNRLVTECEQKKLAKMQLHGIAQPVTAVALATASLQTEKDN
A digest of the protocol: as §1

Another test addresses T4, ERG (Homo sapiens, UniProt P11308 1-479).
T4 sequence: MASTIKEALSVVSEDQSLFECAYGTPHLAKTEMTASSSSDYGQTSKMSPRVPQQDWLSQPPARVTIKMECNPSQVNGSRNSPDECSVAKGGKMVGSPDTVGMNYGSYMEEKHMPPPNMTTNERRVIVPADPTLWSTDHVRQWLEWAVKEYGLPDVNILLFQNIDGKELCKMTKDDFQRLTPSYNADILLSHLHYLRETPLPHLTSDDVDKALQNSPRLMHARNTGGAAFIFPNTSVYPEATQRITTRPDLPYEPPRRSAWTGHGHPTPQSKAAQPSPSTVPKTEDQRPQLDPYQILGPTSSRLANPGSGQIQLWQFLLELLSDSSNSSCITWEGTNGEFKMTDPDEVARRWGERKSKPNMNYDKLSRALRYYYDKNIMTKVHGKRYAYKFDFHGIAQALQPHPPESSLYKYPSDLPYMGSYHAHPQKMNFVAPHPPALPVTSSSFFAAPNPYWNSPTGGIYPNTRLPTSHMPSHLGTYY
A digest of the protocol: as §1

The target in the next test is ELF1 (Homo sapiens, UniProt P32519 1-619). A digest of the protocol: as §1
Sequence of ELF1 (P32519 whole entry): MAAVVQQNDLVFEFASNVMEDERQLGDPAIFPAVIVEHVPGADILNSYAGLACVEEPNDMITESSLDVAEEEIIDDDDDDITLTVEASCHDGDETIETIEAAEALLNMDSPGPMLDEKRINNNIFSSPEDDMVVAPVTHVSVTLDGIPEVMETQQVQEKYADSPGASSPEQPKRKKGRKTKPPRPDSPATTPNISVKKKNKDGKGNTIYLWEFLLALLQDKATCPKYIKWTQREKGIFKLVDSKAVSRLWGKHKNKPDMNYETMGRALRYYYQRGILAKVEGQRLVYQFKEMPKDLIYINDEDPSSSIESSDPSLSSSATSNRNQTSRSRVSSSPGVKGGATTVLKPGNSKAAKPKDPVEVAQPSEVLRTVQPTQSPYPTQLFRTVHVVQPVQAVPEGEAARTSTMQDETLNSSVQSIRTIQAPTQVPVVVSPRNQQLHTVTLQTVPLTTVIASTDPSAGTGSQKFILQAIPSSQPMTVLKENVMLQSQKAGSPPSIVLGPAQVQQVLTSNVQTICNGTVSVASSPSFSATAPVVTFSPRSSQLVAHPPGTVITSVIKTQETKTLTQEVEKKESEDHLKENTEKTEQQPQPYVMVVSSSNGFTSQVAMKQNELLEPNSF
The next test deals with T5, EHF (Homo sapiens, UniProt Q9NZC4 1-300).
T5 sequence: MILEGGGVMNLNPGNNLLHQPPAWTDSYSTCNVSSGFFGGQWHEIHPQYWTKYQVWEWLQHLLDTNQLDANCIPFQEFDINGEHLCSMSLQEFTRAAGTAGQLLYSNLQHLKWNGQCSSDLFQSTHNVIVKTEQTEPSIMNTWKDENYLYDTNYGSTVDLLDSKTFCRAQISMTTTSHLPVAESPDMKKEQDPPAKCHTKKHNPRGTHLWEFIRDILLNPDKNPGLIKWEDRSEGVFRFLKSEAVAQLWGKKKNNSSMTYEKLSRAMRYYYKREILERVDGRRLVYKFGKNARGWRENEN
The method in brief: as §1

In the next test the target is SPI1 (Homo sapiens, UniProt P17947 1-270). A digest of the protocol: as §1
Another test addresses SPIB (Homo sapiens, UniProt Q01892 1-262). A digest of the protocol:
as §1

For another test, the target named is T6, ELK3 (Homo sapiens, UniProt P41970 1-407).
T6 sequence: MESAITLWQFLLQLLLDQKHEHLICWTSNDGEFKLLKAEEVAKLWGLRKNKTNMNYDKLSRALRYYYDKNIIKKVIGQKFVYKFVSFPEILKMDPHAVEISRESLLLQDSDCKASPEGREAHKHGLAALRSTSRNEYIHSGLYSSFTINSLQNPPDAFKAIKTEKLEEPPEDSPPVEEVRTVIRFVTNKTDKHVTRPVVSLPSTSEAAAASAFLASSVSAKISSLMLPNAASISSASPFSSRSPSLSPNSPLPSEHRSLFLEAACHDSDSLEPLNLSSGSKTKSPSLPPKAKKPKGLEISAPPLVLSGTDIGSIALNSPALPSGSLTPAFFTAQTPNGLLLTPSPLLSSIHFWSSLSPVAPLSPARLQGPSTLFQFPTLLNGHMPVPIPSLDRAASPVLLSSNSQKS
The method in brief:
as §1

Sequence of SPIB (Q01892 whole entry): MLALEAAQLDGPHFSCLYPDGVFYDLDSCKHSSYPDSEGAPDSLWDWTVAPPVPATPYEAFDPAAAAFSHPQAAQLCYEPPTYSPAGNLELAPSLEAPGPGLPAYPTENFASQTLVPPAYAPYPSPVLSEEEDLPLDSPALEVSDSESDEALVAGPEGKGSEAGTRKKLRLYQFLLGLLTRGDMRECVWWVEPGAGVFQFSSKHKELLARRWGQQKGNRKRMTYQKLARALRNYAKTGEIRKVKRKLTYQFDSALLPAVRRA

Regarding TGTATT, the binding signal with FLI1 was 1.38 fold enrichment (6-mer frequency, TF over GST control); with ELK1, 1.31 fold enrichment (6-mer frequency, TF over GST control); in the test with GABPA, 1.33 fold enrichment (6-mer frequency, TF over GST control); with ERG it was 1.32 fold enrichment (6-mer frequency, TF over GST control); with ELF1, 1.37 fold enrichment (6-mer frequency, TF over GST control); in the test with EHF, 1.34 fold enrichment (6-mer frequency, TF over GST control). Besides, the binding signal is 1.28 fold enrichment (6-mer frequency, TF over GST control) with SPI1; 1.28 fold enrichment (6-mer frequency, TF over GST control) in the test with SPIB; 1.43 fold enrichment (6-mer frequency, TF over GST control) with ELK3.

As to CCCAAC, the binding signal in the test with FLI1 is 1.13 fold enrichment (6-mer frequency, TF over GST control); in the test with ELK1, 1.14 fold enrichment (6-mer frequency, TF over GST control); in the test with GABPA, 1.09 fold enrichment (6-mer frequency, TF over GST control); in the test with ERG it was 1.15 fold enrichment (6-mer frequency, TF over GST control); with ELF1, 1.13 fold enrichment (6-mer frequency, TF over GST control); with EHF, 1.16 fold enrichment (6-mer frequency, TF over GST control). Further, the binding signal in the test with SPI1 is 1.07 fold enrichment (6-mer frequency, TF over GST control); in the test with SPIB it was 1.11 fold enrichment (6-mer frequency, TF over GST control); in the test with ELK3, 1.02 fold enrichment (6-mer frequency, TF over GST control).

On to TCTTCA, for which the binding signal with FLI1 is 1.43 fold enrichment (6-mer frequency, TF over GST control); in the test with ELK1 it was 1.19 fold enrichment (6-mer frequency, TF over GST control); with GABPA it was 1.16 fold enrichment (6-mer frequency, TF over GST control); with ERG, 1.16 fold enrichment (6-mer frequency, TF over GST control); with ELF1, 1.33 fold enrichment (6-mer frequency, TF over GST control); with EHF it was 1.14 fold enrichment (6-mer frequency, TF over GST control). The binding signal is 1.21 fold enrichment (6-mer frequency, TF over GST control) with SPI1; 1.27 fold enrichment (6-mer frequency, TF over GST control) with SPIB; 1.27 fold enrichment (6-mer frequency, TF over GST control) in the test with ELK3.

Turning to AGCAGC, the binding signal in the test with FLI1 was 1.08 fold enrichment (6-mer frequency, TF over GST control); with ELK1 it was 1.06 fold enrichment (6-mer frequency, TF over GST control); in the test with GABPA it was 1.11 fold enrichment (6-mer frequency, TF over GST control); with ERG, 1.11 fold enrichment (6-mer frequency, TF over GST control); with ELF1, 1.19 fold enrichment (6-mer frequency, TF over GST control); with EHF, 1.1 fold enrichment (6-mer frequency, TF over GST control). Also, the binding signal with SPI1 was 1.05 fold enrichment (6-mer frequency, TF over GST control); with SPIB, 1.11 fold enrichment (6-mer frequency, TF over GST control); with ELK3, 1.16 fold enrichment (6-mer frequency, TF over GST control).

For CGCCCC, the binding signal is 1.12 fold enrichment (6-mer frequency, TF over GST control) with FLI1; 1.17 fold enrichment (6-mer frequency, TF over GST control) with ELK1; 1.11 fold enrichment (6-mer frequency, TF over GST control) with GABPA; 1.14 fold enrichment (6-mer frequency, TF over GST control) with ERG; 1.22 fold enrichment (6-mer frequency, TF over GST control) with ELF1; 1.19 fold enrichment (6-mer frequency, TF over GST control) in the test with EHF. Moreover, the binding signal is 1.18 fold enrichment (6-mer frequency, TF over GST control) with SPI1; 1.1 fold enrichment (6-mer frequency, TF over GST control) with SPIB; 1.18 fold enrichment (6-mer frequency, TF over GST control) with ELK3.

For the sequence TTTAAT, the binding signal in the test with FLI1 is 1.4 fold enrichment (6-mer frequency, TF over GST control); in the test with ELK1 it was 1.28 fold enrichment (6-mer frequency, TF over GST control); with GABPA, 1.29 fold enrichment (6-mer frequency, TF over GST control); in the test with ERG, 1.27 fold enrichment (6-mer frequency, TF over GST control); with ELF1 it was 1.29 fold enrichment (6-mer frequency, TF over GST control); in the test with EHF, 1.35 fold enrichment (6-mer frequency, TF over GST control). Moreover, the binding signal with SPI1 was 1.23 fold enrichment (6-mer frequency, TF over GST control); in the test with SPIB, 1.35 fold enrichment (6-mer frequency, TF over GST control); with ELK3 it was 1.36 fold enrichment (6-mer frequency, TF over GST control).

As for TTAATC, the binding signal is 1.28 fold enrichment (6-mer frequency, TF over GST control) with FLI1; 1.21 fold enrichment (6-mer frequency, TF over GST control) with ELK1; 1.2 fold enrichment (6-mer frequency, TF over GST control) with GABPA; 1.17 fold enrichment (6-mer frequency, TF over GST control) in the test with ERG; 1.2 fold enrichment (6-mer frequency, TF over GST control) in the test with ELF1; 1.22 fold enrichment (6-mer frequency, TF over GST control) with EHF. The binding signal is 1.21 fold enrichment (6-mer frequency, TF over GST control) with SPI1; 1.31 fold enrichment (6-mer frequency, TF over GST control) with SPIB; 1.31 fold enrichment (6-mer frequency, TF over GST control) with ELK3.

For the origin of these results see PMC7862700, “An all-to-all approach to the identification of sequence-specific readers for epigenetic DNA modifications on cytosine”.
